Only some compounds are listed: those with a hit (about 7.4% of all), similar ones and a draw of the others.
SNCA viab count: counter-screen for SNCA expression inhibitors: cell viability; HEK-293-SNCA-luc viability, GF-AFC fluorescence, 24 h; Potency, µM (doses to about 57.1 µM), actives largely listed as cytotoxic; actives 0.12% (n = 150,000); also: nearly all actives have a fitted effect of over 30% in size
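HEK-293-SNCA-luc cells (1500/well) plated 24 h, then exposed 24 h to a dilution series; GF-AFC added 30 min at 37C, fluorescence 405/540 nm; normalised to medium-only and DMSO wells, Hill fit.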
3T3 cytotox: cytotoxic compounds in NIH 3T3 cells; Potency, µM (highest dose often 96.7 µM), hits mostly inhibitors; AID 1345082; actives 4.3% (n = 94,000); NIH 3T3 viability, CellTiter-Glo ATP luminescence, 48-72 h; also: nearly all actives have a fitted effect of over 55% in size
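ATP-dependent luminescence (CellTiter-Glo) served as the viability signal for NIH 3T3 cells treated with compound for 48 or 72 hr at 37 °C.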
SNCA expr inhib: reduces expression of the alpha-synuclein gene. actives 0.17% (n = 140,000). Potency, µM (top dose mostly 57.2 µM), most hits filed as inhibitors. HEK-293 SNCA-luciferase knock-in, luminescence, 24 h; also: nearly all actives have a fitted effect of over 45% in size
FLuc inh: blocks purified firefly luciferase enzyme activity; purified P. pyralis luciferase, luminescence, biochemical; actives 2.5% (n = 76,000); Potency, µM (doses to about 115 µM), actives largely listed as inhibitors; also: nearly all actives have a fitted effect of over 65% in size
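FLuc 10nM, D-luciferin 10uM, ATP 10uM, Mg acetate 10mM, Tris acetate pH 7.5, Tween/BSA; cpd qHTS; enzyme added last; CCD luminescence.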
HEK293 tox: cytotoxic compounds in HEK 293 cells. HEK 293 viability, ATP luminescence (CellTiter-Glo), 48-72 h. actives 6.6% (n = 94,000). Potency, µM (top dose mostly 115 µM), most hits filed as inhibitors; also: nearly all actives have a fitted effect of over 60% in size
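Cells seeded first (HEK 293, 250 cells/well), then compound added by pintool. Incubation ran 48 or 72 hr at 37 degree Celsius. CellTiter-Glo was added and luminescence imaged after 10 min at room temperature.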
hNpr1 antagonist: blocks ANP-stimulated signaling of human Npr1 receptor. P16066. actives 1.6% (n = 76,000). Potency, µM (series often up to 46.3 µM), actives largely listed as inhibitors. HEK293 hNpr1 GloSensor cGMP, ANP-stimulated luminescence; calls by dose curve; also: nearly all actives have a fitted effect of over 60% in size
Target sequence (P16066 whole entry, looked up): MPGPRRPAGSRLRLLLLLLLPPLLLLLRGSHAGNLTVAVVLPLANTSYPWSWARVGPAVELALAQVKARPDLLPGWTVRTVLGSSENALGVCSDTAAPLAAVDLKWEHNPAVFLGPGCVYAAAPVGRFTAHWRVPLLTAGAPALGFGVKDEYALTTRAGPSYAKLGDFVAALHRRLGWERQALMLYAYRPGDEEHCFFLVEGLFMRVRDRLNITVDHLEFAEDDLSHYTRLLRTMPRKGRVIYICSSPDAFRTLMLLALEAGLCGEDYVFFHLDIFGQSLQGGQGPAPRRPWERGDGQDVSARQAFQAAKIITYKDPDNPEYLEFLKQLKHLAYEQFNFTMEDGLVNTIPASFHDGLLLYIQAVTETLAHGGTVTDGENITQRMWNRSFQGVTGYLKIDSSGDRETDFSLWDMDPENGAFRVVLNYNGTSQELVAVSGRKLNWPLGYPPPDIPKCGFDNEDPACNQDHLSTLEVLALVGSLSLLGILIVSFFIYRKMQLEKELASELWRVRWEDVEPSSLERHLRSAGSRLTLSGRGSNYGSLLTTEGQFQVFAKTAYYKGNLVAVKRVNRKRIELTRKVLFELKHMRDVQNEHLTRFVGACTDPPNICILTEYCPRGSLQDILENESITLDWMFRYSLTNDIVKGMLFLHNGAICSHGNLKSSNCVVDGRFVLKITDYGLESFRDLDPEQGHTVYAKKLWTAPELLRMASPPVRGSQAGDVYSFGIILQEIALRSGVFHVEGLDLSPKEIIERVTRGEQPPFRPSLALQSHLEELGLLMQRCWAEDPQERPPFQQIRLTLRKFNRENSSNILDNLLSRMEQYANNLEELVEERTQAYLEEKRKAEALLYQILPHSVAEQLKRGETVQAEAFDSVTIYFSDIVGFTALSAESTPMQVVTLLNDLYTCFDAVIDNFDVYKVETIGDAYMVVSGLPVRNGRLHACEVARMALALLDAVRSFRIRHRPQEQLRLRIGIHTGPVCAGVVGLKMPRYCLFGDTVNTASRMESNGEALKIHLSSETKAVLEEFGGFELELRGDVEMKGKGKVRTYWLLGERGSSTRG
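Compound pre-incubated 30 min at room temperature on GloSensor-loaded HEK293 cells stably carrying hNpr1 and the pGS-40F cGMP biosensor. Stimulation uses hNppA at 0.1 nM final; luminescence is taken at baseline and 20 min post-agonist.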
Numbers stand for hits; 0 = inactive; ? = inconclusive; - = no result given; [ ] = dose if it differs, or a comment. Unless noted, calls follow the shape of the dose curve; as a rule, active = well fitted curve in the direction sought with a large enough effect; inconclusive = small, poorly fitted or top-dose-only effect, or another doubt; inactive = no such curve, though single readings can be large; an effect the other way counts as inactive or inconclusive.

SMILES	SNCA viab count	3T3 cytotox	SNCA expr inhib	FLuc inh	HEK293 tox	hNpr1 antagonist
COc1cnc(-c2ccc(Cn3c(CC(C)(C)C(=O)O)c(SC(C)(C)C)c4cc(OC[C@@H]5Cc6ccccc6N5C(C)=O)ccc43)cc2)nc1	0	-	-	-	-	-
COc1ccccc1C(=O)NC1CCN(c2ccnc3ccnn23)C1 (stereo unspecified)	?	?	0	-	?	-
CNC(=O)c1cccc(-c2cnc(Nc3ccncc3)c3c2CCO3)c1	0	?	0	0	?	0
O=C(NC1CC1)c1ccccc1OCC1CCCN(Cc2cccc3[nH]ccc23)C1 (stereo unspecified)	?	0	0	0	35µM	0
O=C(c1ccc(F)cc1)N1CCCC2(CN[S+](=O)([O-])c3cnccc3N2)C1 (stereo unspecified)	-	0	-	-	0	-
COc1ncccc1-c1cnc2[nH]cc(CC(=O)Nc3ccncc3)c2c1	0	31.6µM	0	0	63.1µM	?
CN1CCCCCC(O)c2cc(C(=O)N3CCCCCC3)ccc21 (stereo unspecified)	0	?	0	0	?	0
O=C(Nc1cccc2ccccc12)O[C@@H]1CO[C@H]2[C@@H]1OC[C@@H]2NC(=O)C1CCC1	0	0	0	0	0	0
COc1ccc(-c2ccc3c(n2)CN(Cc2csc(C)n2)C(=O)CO3)cc1F	0	?	0	0	?	0
OCC1(Cc2cccc(Cl)c2)CCCN(Cc2nc(-c3ccc(F)cc3)cs2)C1 (stereo unspecified)	0	?	0	0	79µM	0
O=C(Nc1ccc(Cl)cc1)N1CCCC(C(=O)N2CCC(c3nc4ccncc4[nH]3)C2)C1 (stereo unspecified)	0	0	0	-	0	-
COc1ccc(CC2CCOC3(CCN(C(=O)c4ccc(C)s4)CC3)C2)cc1 (stereo unspecified)	0	?	0	-	?	-
O=C(c1ccc(C2CCNC2)cc1)N(Cc1ccccc1)CC1CCC1 (stereo unspecified)	0	?	0	0	25µM	0
CNC(=O)c1cc(C)nc2onc(C3CCCN(C(=O)c4ccc(Cl)nc4)C3)c12 (stereo unspecified)	-	0	-	-	0	-
CN(C)c1cccc(-c2cnc(Nc3ccncc3)c3c2CCO3)c1	?	50µM	0	0	56µM	0
COCc1cn([C@H]2CO[C@H]3[C@@H]2OC[C@H]3OC(=O)Nc2cccc(C(F)(F)F)c2)nn1	0	?	0	0	79µM	0
CCOc1cccc(CN2CCc3c(c(CN(C(C)=O)c4ccccc4)nn3C)C2)c1O	0	0	0	-	0	-
O=C(Nc1ccc2c(N3CCOCC3)ncnc2c1)c1ccc(Br)o1	0	?	0	0	39.8µM	0
Cc1cccc(CN2CCNc3cnc(OCc4cccnc4)cc3C2)c1	0	?	0	0	100µM	?
CC1=C[C@@H](CNC(=O)COc2ccccc2)[C@H](C(C)C)C[C@H]1Cc1nnc(-c2cncn2C)o1	?	?	0	0	50.1µM	0
Cc1cccc(-c2nc3ccc(C(=O)NCc4ccccc4F)cc3o2)n1	0	?	0	-	100µM	-
COc1ccc(-c2noc([C@@H]3Cc4nc[nH]c4CN3Cc3ccc(NC(C)=O)cc3)n2)cc1	0	0	?	35.5µM	0	0
Fc1ccc(-c2cnc3n2C[C@H](CNCc2ccc4c(c2)OCO4)OC3)cc1	0	89µM	?	0	100µM	?
COc1cccc(NC(=O)N[C@H]2[C@H](O)[C@@H](Oc3ccccc3)[C@@H]3OC[C@H]2O3)c1	0	0	0	0	0	0
Cc1nn(-c2ccc(C(F)(F)F)cc2)c(C)c1[C@@H]1C=C[C@@H](NS(=O)(=O)c2ccccc2)C1	0	39.8µM	0	0	44.7µM	0
SMILES	SNCA viab count	3T3 cytotox	SNCA expr inhib	FLuc inh	HEK293 tox	hNpr1 antagonist
CC(=O)N1CC(CN2C(=O)c3c(c(C)nn3-c3ccccc3)C2C2CC2)C1 (stereo unspecified)	-	22µM	-	-	?	-
CCOC(=O)C1CCCCN1C(=O)c1oc2c(Cl)cc(C)cc2c1C (stereo unspecified)	0	0	?	0	0	0
COc1ccc(-c2cc(N3CCCC(NC(=O)c4ccc5cc[nH]c5c4)C3)n[nH]2)cc1 (stereo unspecified)	0	?	0	11µM	?	?
CC(C)(C)c1nc(C(=O)NCCc2ccc(Cl)cc2)n2ccncc12	0	?	0	-	35µM	-
O=C(NCCc1ccccc1F)c1ccc2nc(-c3cccnc3Cl)oc2c1	0	0	0	-	40µM	-
C[S+](=O)([O-])c1ccc(-c2nnc3ccc(C(=O)NC4CC4)cn23)cc1	0	0	0	-	0	-
CC(=O)N1CCC(Cc2ccc(C(=O)Nc3ccc(C)cc3)cc2)CC1	0	?	0	?	?	10µM
O=C(Cc1c[nH]c2ncc(-c3ccccc3)cc12)Nc1cccnc1	0	28µM	?	0	71µM	0
Fc1ccc(CN2CC[C@H](c3nc4ccc(C(F)(F)F)cc4[nH]3)C2)cc1F	31.6µM	12.6µM	7.94µM	0	10µM	?
CN1CC(C(=O)N2CCC(c3ccccc3)CC2)NC1=O (stereo unspecified)	0[12.5 µM]	0	0	-	0	-
Cc1noc(C)c1[S+](=O)([O-])N1CCN(C(=O)c2nc3cccnc3n(CC(C)C)c2=O)CC1	0	0	0	-	0	-
c1ccc(CN2CCNc3cc(Nc4ccc(N5CCOCC5)cc4)ncc3C2)cc1	?	?	0	0	89µM	0
O=C(NCC(=O)N1CCCC1)c1ccc(-c2cccc(C(F)(F)F)c2)cc1	?	?	0	-	?	-
O=C(Cc1c[nH]c2ncc(-c3cccnc3)cc12)NCc1ccccc1	0	35µM	0	0	89µM	?
COC(=O)c1cc(OC)c(O[C@@H]2O[C@@H](C)[C@H](O)[C@@H](O)[C@H]2O)c(OC)c1	0	-	-	-	-	-
CCc1cc(=O)n(CC(=O)Nc2ccc(OC)cc2)c(-c2ccccc2)n1	0	?	0	0	?	0
CN(C)C(=O)N1CCC2(CC1)CC(c1cccc(C(F)(F)F)c1)=NO2	-	?	-	-	45µM	-
CCCCCC(=O)N1CCC(=O)N(CCOC)C[C@H]2COc3ccccc3[C@H]21	-	?	-	-	0	-
O=C1c2c(nc(COc3cccc(Cl)c3)n2Cc2ccccc2)NCCN1CCOc1ccccc1	0	18µM	?	0	?	0
Cc1ccc2oc([C@H]3CCN(Cc4ccc(C(=O)O)cc4)C3)nc2c1	0	?	0	71µM	0	0
CCc1nc2c(c(-c3ccc(O)cc3)n1)CN(Cc1ccc(NC(C)=O)cc1)CC2	0	0	0	-	0	-
COc1ccc(-c2cnc3[nH]cc(CC(=O)Nc4cccc(F)c4)c3c2)cc1	?	?	0	0	?	0
CCN1c2cc(C(=O)Nc3ccc(C)cc3C)ccc2C(=O)N2CCCCCC21 (stereo unspecified)	0[12.5 µM]	?	0	0	?	0

Compound activity: PubChem, National Center for Advancing Translational Sciences (NCATS)
